From PubChem BioAssay (NCI)
About 79,000 compounds went through this panel and 15% of them were active in at least one assay; those are over-represented in the sample as a whole. Unmarked numbers belong to inactive results. Active and inactive are the calls of the source. Rule as the data show it: active = growth inhibition above about 70%; inactive = the rest.

Legend:
[1] = NCI Yeast Anticancer Drug Screen. Data for the rad52 strain (AID 147);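 also: 0% = growth of vehicle-treated control cultures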; conditions: S. cerevisiae rad52 mutant growth inhibition, hits give high values
How it was run: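 Screen used a yeast mutant impaired in DNA repair. After compound exposure, growth was measured. Values reflect inhibition compared with vehicle-treated cells.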

[2] = NCI Yeast Anticancer Drug Screen. Data for the wt1 strain (AID 149);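 also: 0% = growth of vehicle-treated wt1 cultures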; conditions: S. cerevisiae wt1 strain (SPY 50644) growth inhibition, hits give high values
How it was run: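 Measured: growth of wt1 yeast under compound versus vehicle treatment, reported as inhibition.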

[3] = NCI Yeast Anticancer Drug Screen. Data for the rad50EPP+ strain (AID 151);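 also: 0% = growth of vehicle-treated control cultures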; conditions: S. cerevisiae rad50 mutant strain, hits give high values
How it was run: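 Exposing the rad50EPP+ strain to each compound, growth was compared with vehicle-only cultures to give inhibition.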

[4] = NCI Yeast Anticancer Drug Screen. Data for the mgt1 strain (AID 153); conditions: S. cerevisiae mgt1 mutant growth inhibition, hits give high values
How it was run: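 Genetically defined yeast (mgt1) treated with compound; inhibition of growth expressed against vehicle-treated controls.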

[5] = NCI Yeast Anticancer Drug Screen. Data for the rad50 strain (AID 155);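 also: 0% = growth of vehicle-only cultures of the same strain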; conditions: S. cerevisiae rad50 strain growth inhibition, hits give high values
How it was run: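 Growth of the mutant yeast was measured after compound exposure and referenced to vehicle-treated cultures.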

[6] = NCI Yeast Anticancer Drug Screen. Data for the mec2-1 strain (AID 157); conditions: S. cerevisiae mec2-1 strain, hits give high values
How it was run: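 Readout is yeast growth inhibition, normalised to vehicle-treated controls, in the mec2-1 strain exposed to compound.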

[7] = NCI Yeast Anticancer Drug Screen. Data for the rad14 strain (AID 159);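 also: 0% = growth of vehicle-treated control cultures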; conditions: S. cerevisiae rad14 strain growth inhibition, hits give high values
How it was run: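 Here, inhibition of yeast growth was measured after compound exposure, using a strain with a genetic defect in DNA damage repair and vehicle-treated cultures as the reference.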

[8] = NCI Yeast Anticancer Drug Screen. Data for the sgs1 mgt1 strain (AID 161);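 also: 0% = growth of cultures given vehicle only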; conditions: S. cerevisiae sgs1 mgt1 strain, hits give high values
How it was run: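 Yeast cells carrying a defined DNA-repair defect were exposed to test compounds. Growth inhibition was measured relative to vehicle-treated controls.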

[9] = NCI Yeast Anticancer Drug Screen. Data for the CLN2oe strain (AID 163);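 also: 0% = growth of vehicle-only control cultures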; conditions: S. cerevisiae CLN2oe strain, hits give high values
How it was run: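 Values reflect how much compound exposure reduced yeast growth, referenced to vehicle-exposed cells. Assay organism is a strain with a defined genetic change affecting cell-cycle control.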

[10] = NCI Yeast Anticancer Drug Screen. Data for the cln2 rad14 strain (AID 165);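 also: 0% = growth equal to vehicle treated cultures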; conditions: S. cerevisiae cln2 rad14 strain, hits give high values
How it was run: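 Relative to vehicle controls, growth inhibition of compound-treated cln2 rad14 yeast was recorded.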

[11] = NCI Yeast Anticancer Drug Screen. Data for the bub3 strain (AID 167); conditions: S. cerevisiae bub3 mutant strain, hits give high values
How it was run: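 Whole-cell yeast assay. The mutant strain was incubated with compounds, and growth inhibition was determined by comparison with vehicle-treated cells.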

[12] = NCI Yeast Anticancer Drug Screen. Data for the wt2 strain (AID 169);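 also: 0% = growth of vehicle-treated yeast cultures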; conditions: S. cerevisiae wt2 strain growth inhibition, hits give high values
How it was run: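 Values express reduction in yeast growth under compound treatment, referenced to vehicle-treated cells.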

[13] = NCI Yeast Anticancer Drug Screen. Data for the sgs1 strain (AID 173);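 also: 0% = growth of vehicle-only control cultures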; conditions: S. cerevisiae sgs1 mutant, hits give high values
How it was run: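 Treat defined-mutant yeast with compound; measure growth; calculate inhibition relative to vehicle-treated cells.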

[14] = NCI Yeast Anticancer Drug Screen. Data for the mlh1 rad18 strain (AID 175); conditions: S. cerevisiae mlh1 rad18 strain growth inhibition, hits give high values
How it was run: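 Test agents were incubated with a yeast strain of defined genotype (DNA damage repair defect). Inhibition of growth was derived by comparison with vehicle-exposed cultures.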

[15] = NCI Yeast Anticancer Drug Screen. Data for the rad18 strain (AID 177); conditions: S. cerevisiae rad18 mutant growth inhibition, hits give high values
How it was run: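 A genetically defined yeast mutant impaired in DNA damage repair was treated with test compounds, then its growth was measured against cultures receiving vehicle alone.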

[16] = at 5.0 µM (retest, dose inferred, filed as 0.5)
[17] = at 50.0 µM (retest, dose inferred, filed as 5.0)

Which growth inhibition ([1]; at 1.2 µM) does the source give for `C(=Nc1ccc(-c2cc(-c3ccccc3)nc3ccc4ccccc4c23)cc1)c1ccccc1` here?
The growth inhibition was 34%.

What about the growth inhibition ([1]; at 3.7 µM) of the same compound?
The growth inhibition was 40%.

And the growth inhibition ([1]; at 11.0 µM)?
The growth inhibition was 37%.

And the growth inhibition ([1]; at 33.0 µM)?
Its growth inhibition is 53%.

What about the growth inhibition ([1]; at 100.0 µM) of the same compound?
Its growth inhibition is 76% (active).

And the growth inhibition ([2]; at 1.2 µM)?
Its growth inhibition is 26%.

What about the growth inhibition ([2]; at 3.7 µM) of the same compound?
The growth inhibition was 24%.

And the growth inhibition ([2]; at 11.0 µM)?
Its growth inhibition is 9%.

What about the growth inhibition ([2]; at 33.0 µM) of the same compound?
Its growth inhibition is 31%.

And the growth inhibition ([2]; at 100.0 µM)?
The growth inhibition was 57%.

What about the growth inhibition ([3]; at 1.2 µM) of the same compound?
The growth inhibition was 16%.

What about the growth inhibition ([3]; at 3.7 µM) of the same compound?
The growth inhibition was 7%.

And the growth inhibition ([3]; at 11.0 µM)?
The growth inhibition was 15%.

What about the growth inhibition ([3]; at 33.0 µM) of the same compound?
The growth inhibition was 10%.

And the growth inhibition ([3]; at 100.0 µM)?
Its growth inhibition is 6%.

And the growth inhibition ([4]; at 1.2 µM)?
Its growth inhibition is 21%.

What about the growth inhibition ([4]; at 3.7 µM) of the same compound?
Its growth inhibition is 11%.

What about the growth inhibition ([4]; at 11.0 µM) of the same compound?
Its growth inhibition is 12%.

What about the growth inhibition ([4]; at 33.0 µM) of the same compound?
The growth inhibition was 10%.

What about the growth inhibition ([4]; at 100.0 µM) of the same compound?
Its growth inhibition is 47%.

And the growth inhibition ([5]; at 1.2 µM)?
The growth inhibition was 23%.

And the growth inhibition ([5]; at 3.7 µM)?
Its growth inhibition is 24%.

And the growth inhibition [5, 16]?
The growth inhibition was 20%.

And the growth inhibition ([5]; at 11.0 µM)?
The growth inhibition was 42%.

And the growth inhibition ([5]; at 33.0 µM)?
The growth inhibition was 52%.

And the growth inhibition [5, 17]?
The growth inhibition was 54%.

And the growth inhibition ([5]; at 50.0 µM)?
Its growth inhibition is 50.2%.

What about the growth inhibition ([5]; at 100.0 µM) of the same compound?
The growth inhibition was 68%.

What about the growth inhibition ([6]; at 1.2 µM) of the same compound?
Its growth inhibition is 11%.

What about the growth inhibition ([6]; at 3.7 µM) of the same compound?
The growth inhibition was 5%.

And the growth inhibition [6, 16]?
The growth inhibition was 17%.

And the growth inhibition ([6]; at 11.0 µM)?
The growth inhibition was 16%.

What about the growth inhibition ([6]; at 33.0 µM) of the same compound?
The growth inhibition was 14%.

And the growth inhibition [6, 17]?
Its growth inhibition is 72% (active).

What about the growth inhibition ([6]; at 50.0 µM) of the same compound?
The growth inhibition was 33%.

What about the growth inhibition ([6]; at 100.0 µM) of the same compound?
Its growth inhibition is 31%.

And the growth inhibition ([7]; at 1.2 µM)?
The growth inhibition was 24%.

And the growth inhibition ([7]; at 3.7 µM)?
Its growth inhibition is 20%.

And the growth inhibition ([7]; at 11.0 µM)?
Its growth inhibition is 21%.

What about the growth inhibition ([7]; at 33.0 µM) of the same compound?
The growth inhibition was 38%.

What about the growth inhibition ([7]; at 100.0 µM) of the same compound?
Its growth inhibition is 34%.

And the growth inhibition [8, 16]?
The growth inhibition was 11%.

What about the growth inhibition [8, 17] of the same compound?
The growth inhibition was 92% (active).

And the growth inhibition ([8]; at 50.0 µM)?
The growth inhibition was 55.2%.

And the growth inhibition ([9]; at 1.2 µM)?
The growth inhibition was 29%.

And the growth inhibition ([9]; at 3.7 µM)?
Its growth inhibition is 24%.

What about the growth inhibition ([9]; at 11.0 µM) of the same compound?
Its growth inhibition is 34%.

And the growth inhibition ([9]; at 33.0 µM)?
Its growth inhibition is 38%.

And the growth inhibition ([9]; at 100.0 µM)?
The growth inhibition was 37%.

What about the growth inhibition [10, 16] of the same compound?
The growth inhibition was 25%.

What about the growth inhibition [10, 17] of the same compound?
Its growth inhibition is 75% (active).

And the growth inhibition ([10]; at 50.0 µM)?
Its growth inhibition is 14.7%.

What about the growth inhibition ([11]; at 1.2 µM) of the same compound?
The growth inhibition was -9%.

What about the growth inhibition ([11]; at 3.7 µM) of the same compound?
Its growth inhibition is -13%.

What about the growth inhibition [11, 16] of the same compound?
Its growth inhibition is 12%.

What about the growth inhibition ([11]; at 11.0 µM) of the same compound?
The growth inhibition was -5%.

What about the growth inhibition ([11]; at 33.0 µM) of the same compound?
Its growth inhibition is 14%.

What about the growth inhibition [11, 17] of the same compound?
Its growth inhibition is 89% (active).

And the growth inhibition ([11]; at 50.0 µM)?
The growth inhibition was 50.8%.

What about the growth inhibition ([11]; at 100.0 µM) of the same compound?
Its growth inhibition is 31%.

And the growth inhibition ([12]; at 1.2 µM)?
The growth inhibition was -22%.

What about the growth inhibition ([12]; at 3.7 µM) of the same compound?
Its growth inhibition is -21%.

What about the growth inhibition ([12]; at 11.0 µM) of the same compound?
The growth inhibition was -17%.

And the growth inhibition ([12]; at 33.0 µM)?
Its growth inhibition is 62%.

What about the growth inhibition ([12]; at 100.0 µM) of the same compound?
Its growth inhibition is 81% (active).

And the growth inhibition ([13]; at 1.2 µM)?
Its growth inhibition is 28%.

What about the growth inhibition ([13]; at 3.7 µM) of the same compound?
Its growth inhibition is 18%.

And the growth inhibition ([13]; at 11.0 µM)?
Its growth inhibition is 25%.

And the growth inhibition ([13]; at 33.0 µM)?
The growth inhibition was 36%.

And the growth inhibition ([13]; at 100.0 µM)?
Its growth inhibition is 64%.

What about the growth inhibition [14, 16] of the same compound?
The growth inhibition was 20%.

And the growth inhibition [14, 17]?
Its growth inhibition is 85% (active).

What about the growth inhibition ([14]; at 50.0 µM) of the same compound?
The growth inhibition was 57.6%.

And the growth inhibition ([15]; at 1.2 µM)?
The growth inhibition was 30%.

And the growth inhibition ([15]; at 3.7 µM)?
The growth inhibition was 32%.

What about the growth inhibition ([15]; at 11.0 µM) of the same compound?
The growth inhibition was 44%.

And the growth inhibition ([15]; at 33.0 µM)?
Its growth inhibition is 68%.

What about the growth inhibition ([15]; at 100.0 µM) of the same compound?
The growth inhibition was 73% (active).
